According to PubChem BioAssay (NCI):
About 83,000 compounds went through this panel and 20% of them were active in at least one assay; those are over-represented in the sample as a whole.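 Negative percent growth values reflect cell death: -40 means 40% of the cells present at the start died, and -100 means all died.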 Active and inactive are the calls of the source. Rule for the calls: active = growth percent below 10; inactive = the rest.

test system: SK-MEL-5 melanoma; assay: NCI-60 one-dose screen, 48 h (100 = growth as untreated, 0 = no growth, -100 = all killed); conditions: 10 µM unless noted

Row | SMILES | growth
1 | OCCCCc1nccc2c1[nH]c1ccccc12 | 97.5% (inactive)
2 | CCCn1nc(-c2ccccc2)c2c(-c3ccccc3)onc2c1=O | 79.7% (inactive)
3 | Cc1cc(N(CCCNc2ccnc3cc(Cl)ccc23)Cc2ccccn2)nc(N2CCCC2)n1 | 65.6% (inactive)
4 | C=C(C)[C@@H]1CC[C@]2(CN)CC[C@]3(C)[C@H](CC[C@@H]4[C@@]5(C)CCC(N)[C@@](C)(CO)[C@@H]5CC[C@]43C)[C@@H]12 (stereo partly drawn) | -97.2% (active)
5 | COc1ccc(-n2ncn(CCCCCCn3cnn(-c4ccc(OC)cc4)c3=O)c2=O)cc1 | 95.2% (inactive)
6 | O=C(NC1CCOCC1)c1ccc2c(c1)CN(c1ncc(Cc3cccc(-n4cccn4)c3)s1)CC2 | 31.5% (inactive)
7 | C=C(CNCCc1ccc(O)cc1)[C@@H]1CC[C@]2(COC3CCCCO3)CC[C@]3(C)[C@H](CC[C@@H]4[C@@]5(C)CCC(NCCO)C(C)(C)[C@@H]5CC[C@]43C)[C@@H]12 (stereo partly drawn) | -95.4% (active)
8 | Cc1c(C(=O)O[C@H]2[C@@H]3[C@H](C)CC[C@H]3[C@]3(C)O[C@@]2(C2CCCCC2)C[C@H]3OC(=O)CO)ccc2ccccc12 | 68.6% (inactive)
9 | COc1ccc(Oc2nc(Nc3ccc(N4CCCCC4)nc3)ncc2NC(=O)c2cc(OC)cc(OC)c2)cc1 | 28.7% (inactive)
10 | O=C(Oc1ccc[nH]c1=O)c1cc([N+](=O)[O-])cc([N+](=O)[O-])c1 | 105% (inactive)
11 | Cc1cc(N2CCCCC2)nc(N(CCNc2ccnc3cc(Cl)ccc23)Cc2ccccn2)n1 | 48.8% (inactive)
12 | CCCCOc1ccc(NC(=O)n2nc(N=NN(C)C)c3ccc(Cl)cc32)cc1 | 107% (inactive)
13 | O=C1NN(C(=O)c2ccc(O)cc2)C(c2ccccc2)=N/C1=C\c1cn(-c2ccccc2)nc1-c1ccccc1 | 98.7% (inactive)
14 | COC(=O)/C(=C\c1ccc(OC)cc1)C(=O)N1c2ccccc2Sc2ccccc21 | 41.5% (inactive)
15 | COc1ccc(Oc2nc(Nc3ccc(N4CCOCC4)nc3)ncc2NC(=O)c2cc(OC)cc(OC)c2)cc1 | 70.9% (inactive)
16 | NC(=O)c1c(NC(=O)c2ccc(C(F)(F)F)cc2Cl)sc2c1CCC(=O)C2 | -91.9% (active)
17 | O=C(NCCOCCOCCOCCNC(=O)c1cc2c(o1)C(=O)c1ccccc1C2=O)NC12CC3CC(CC(C3)C1)C2 | -97.7% (active)

Row | SMILES | growth
18 | COC(=O)c1ccc(CSc2nnc(-c3ccncc3)o2)cc1 | 112% (inactive)
19 | CCCc1nc2ccccn2c1Nc1ccc(C(=O)NO)cc1 | 101% (inactive)
20 | Fc1ccc(Nc2ccc3cc(OCCCN4CCOCC4)ccc3n2)cc1F | 60% (inactive)
21 | C=C1c2c(C)nn(-c3ccc(S(N)(=O)=O)cc3)c2N(C)C23CC1C1(C)c4c(C)nn(-c5ccc(S(N)(=O)=O)cc5)c4N(C)C(C)(CC12)C3 (stereo not drawn) | 45.5% (inactive)
22 | C=C1c2c(C)nn(-c3ccc(NC(C)=O)cc3)c2N(C)C23CC1C1(C)c4c(C)nn(-c5ccc(NC(C)=O)cc5)c4N(C)C(C)(CC12)C3 (stereo not drawn) | 19.1% (inactive)
23 | C[C@@H]1CC[C@@H]2[C@@H]1[C@H](OC(=O)c1ccc3ccccc3c1)[C@]1(C3CCCCC3)C[C@@H](OC(=O)CO)[C@@]2(C)O1 | 88.6% (inactive)
24 | CC(C)(C)c1ccc(C(=O)Nc2sc3c(c2C(N)=O)CCC(=O)C3)cc1 | -81.2% (active)
25 | N=c1ccn2c(n1)OC1C(O)C(CO)OC12 (stereo not drawn) | 45.9% (inactive)
26 | NC(=Nc1ccc(N)cc1)C(N)=Nc1ccc(N)cc1 | 98.7% (inactive)
27 | COc1ccc(/C=C(\C#N)n2nnc3cc(F)c(F)cc32)c(OC)c1OC | 60.5% (inactive)
28 | C=C1c2c(C)nn(-c3ccc(O)cc3)c2N(C)C23C[C@@H]1C1(C)c4c(C)nn(-c5ccc(O)cc5)c4N(C)C(C)(C[C@H]12)C3 (stereo partly drawn) | 11.4% (inactive)
29 | CSc1ccc(Cl)c(C(=O)Nc2sccc2C(N)=O)c1 | 95% (inactive)
30 | C=C1c2c(C)nn(-c3ccc(N)cc3)c2N(C)C23CC1C1(C)c4c(C)nn(-c5ccc(N)cc5)c4N(C)C(C)(CC12)C3 (stereo not drawn) | 52.9% (inactive)
31 | C=C(C)[C@@H]1CC[C@]2(CNCCO)CC[C@]3(C)[C@H](CC[C@@H]4[C@@]5(C)CCC(N)[C@@](C)(CO)[C@@H]5CC[C@]43C)[C@@H]12 (stereo partly drawn) | -96.1% (active)
32 | Cc1cnc(Nc2ccc(OCCN3CCCC3)cc2)nc1NCc1ccco1 | 81.7% (inactive)
33 | Cc1cc(N(CCCNc2ccnc3cc(Cl)ccc23)Cc2ccccn2)nc(N2CCOCC2)n1 | 105% (inactive)
